Screening data from PubChem.
TAR Tat displ = TAR RNA-Tat peptide displacers, HIV-1, primary screen, biochemical, FRET, FAM/TAMRA-labeled Tat; HIV-1 TAR RNA, Tat peptide displacement FRET; stronger effect = higher value; z-score (concentration not given with the values); 100,000 tested, 0.6% active; active = z-score of 3 or more in at least 2 runs
CDC25B CDK2 inh = primary biochemical HTRF screen for blockers of M-phase inducer phosphatase 2 binding to CDK2/cyclin A; P30305+P24941; HTRF CDC25B-CDK2/CyclinA binding, anti-His/anti-Flag; stronger effect = higher value; z-score (no concentration beside the values); 94,000 tested, 0.72% active; AID 1259370, 2018; in the data active = z-score above about 3.2
Active calls of the source: *; x = no result shown. An excerpt weighted towards active compounds, which were near 0.93% of everything screened.

SMILES	TAR Tat displ	CDC25B CDK2 inh
COc1ccc(Nc2cc(N3CCC(=O)CC3)c3noc4c3c2C(=O)c2ccccc2-4)cc1	-0.22	0.9
Cc1ccccc1Cn1c(/C=C/c2ccco2)nc2ccccc21	-6.72	3.55*
CCOc1c(Br)cc(CNc2ccc3[nH]c(=O)[nH]c3c2)cc1OC	-3.62	8.47*
Cc1csc(NC(=O)CSc2c(C(C)C)cnc3c2c(=O)n(C)c(=O)n3C)n1	0	x
CCn1cnc2cc(NCc3nc4ccccc4n3Cc3ccccc3)ccc21	1.87	12.9*
CSc1nc2c(c(=O)[nH]1)C(c1cccc(O)c1)CC(=O)N2 (configuration not stated)	2.81	-2.35
CC1Cc2ccccc2N1c1ncnc2c1nnn2C (configuration not stated)	1.74	x
CCC(C)NC(=O)c1ccc2c(c1)N=C(C)c1cc(C)ccc1S2 (configuration not stated)	5.86*	-1.87
O=C1CN(Cc2ccccc2F)S(=O)(=O)c2ccccc2N1Cc1ccc(F)cc1	2.67	x
COc1cccc(C2CC(=O)N3CN(CCCc4ccccc4)CSC3=C2C#N)c1 (configuration not stated)	1.35	4.95*
CN(C)c1ncnc2c1c(-c1ccccc1)cn2-c1ccc(Cl)cc1	-0.5	-1.39
Cc1nn(-c2nc3ccccc3[nH]2)c2c1C(c1cc(F)cc(F)c1)CC(=O)N2 (configuration not stated)	1.53	x
O=C1CC(C(=O)Nc2ccc(Cl)cc2)n2ncnc2N1 (configuration not stated)	0.9	3.92*
Fc1cccc(Nc2ncnc3onc(-c4ccc(Cl)cc4)c23)c1	17.6*	x
Cn1c2c(c(=O)n(C)c1=O)CN(CCc1ccco1)CN2	0.44	-1.34
COC(=O)CCc1ccc(OCC(O)CNC(C)C)cc1 (configuration not stated)	1.48	x
CCCCN1CC(c2nc3ccccc3n2CCC)CC1=O (configuration not stated)	-0.24	-0.53
COCCNc1oc(-c2ccc(COc3ccc(C)cc3)o2)nc1C#N	6.34	-1.44
CC(=O)N1N=C(c2cc(C)nc3ccccc23)OC1c1cccs1 (configuration not stated)	3.84*	x
CCCCC1(C)OC(=O)C(=Cc2ccc(OCc3ccc([N+](=O)[O-])cc3)c(OCC)c2)C(=O)O1 (configuration not stated)	x	-1.89
NC(=O)c1nc(Nc2ccccc2)sc1NC(=O)c1[nH]nc2c1CCc1ccccc1-2	0.43	x
COc1cccc(/C=C/c2nc(C#N)c(NC(C)c3ccccc3)o2)c1 (configuration not stated)	0.07	-0.63
O=C1CSc2ccc(S(=O)(=O)NCc3ccco3)cc2N1	1.7	x
CCOc1cc(C2CC(=O)Nc3nc(SC)[nH]c(=O)c32)ccc1O (configuration not stated)	1.84	-2.48
COc1ccc(OC)c(NC(=O)C(C)Sc2nnc(-c3ccoc3C)o2)c1 (configuration not stated)	2.08	11.8*
SMILES	TAR Tat displ	CDC25B CDK2 inh
Cc1nnc(N2CCCC(C(=O)N3CCc4ccccc43)C2)c2nn(-c3ccccc3)c(C)c12 (configuration not stated)	0.8	x
CCOC(=O)c1cc(S(=O)(=O)N(C)CC(=O)Nc2nccs2)cn1C	-0.34	x
Cc1nn(CC(=O)Nc2ccc(F)cc2F)c(=O)c2cccn12	1.49	-2.48
O=C(NCc1cccs1)C1CCN(c2nnc(-n3cccc3)s2)CC1	2.6	x
Cc1ccc2nc(C)c(Cc3nnc(SCC(=O)N4CCc5ccccc54)n3C)c(=O)n2c1	1.23	-1.18
O=c1cc(CSc2nc3ccccc3c3nc(-c4ccccc4)nn23)nc2ccc(Cl)cn12	x	-0.35
CCOC(=O)c1sc(=S)n(-c2ccc(OC)cc2)c1N	1.14	16.5*
FC(F)(F)c1cccc(-c2ccc(-c3nn4c(-c5ccco5)nnc4s3)o2)c1	x	1.43
CCSc1nc2c(c(=O)[nH]1)C(c1ccc(O)c(O)c1)CC(=O)N2 (configuration not stated)	22*	13.7*
O=S(=O)(Nc1nc2nccc(-c3ccccc3)n2n1)c1ccccc1	x	-2.55
O=C(Nc1nnc(CSCCOc2ccccc2)s1)C(=O)c1c[nH]c2ccccc12	-0.93	-2.04
Cc1nonc1NC(=O)Nc1ccncc1	-0.99	9.17*
N#CC1=C2SCN(Cc3ccccc3)CN2C(=O)CC1c1cccc(F)c1 (configuration not stated)	1.06	4.89*
NC(=O)c1nc(-c2ccc(OCc3ccccc3)cc2)nc2c1[nH]c(=O)n2C1CCCCC1	-3.63	x
COc1ccc(N2CCN(C(=O)c3nc(S(C)(=O)=O)ncc3Cl)CC2)cc1	2.1	1.31
CCC12CN3CC(CC)(CN(C1)C3c1cccc(OC)c1O)C2O (configuration not stated)	0.4	0.01
CC(C)OC(=O)C(C(=O)C(F)(F)F)c1cc(NS(=O)(=O)c2ccc(Br)cc2)c2ccccc2c1O (configuration not stated)	x	18.7*
CCC1=NN(c2ccccc2)C(=O)C1	-0.73	10.1*
Cc1ccc(C)c(N2CCN(S(=O)(=O)c3ccc4c(c3)C(C)(C)C(=O)N4)CC2)c1	-1.02	x
Cc1c(Br)sc(Br)c1-c1ccccc1	x	-1.15
O=C(NCCN1CCCC1)C1=Cc2sc3c(c2CS1)CCCC3	2.15	x
CC1=NN(c2ccccc2)C(=O)/C1=C1/C(=O)N(c2ccccc2)N=C1C	x	1.06
O=c1c(O[C@@H]2OC([C@H](O)CO)[C@H](O)[C@H]2O)c(-c2ccc(O)c(O)c2)oc2cc(O)cc(O)c12 (some centres not stated)	26.9*	x
COc1cc(OC)c2nc(C)c3c(c2c1)CN(C(=O)Nc1cccc(C(F)(F)F)c1)C3	x	15.1*
O=C1c2ccccc2-c2onc3c(N4CCN(c5ccccc5F)CC4)cc(NCCO)c1c23	2.33	0.96
SMILES	TAR Tat displ	CDC25B CDK2 inh
Cc1csc(NC(=O)CSc2nnc3ccc(-c4ccncc4)nn23)n1	0.45	x
c1ccc(-n2nnnc2Oc2cccc(CNCc3cccnc3)c2)cc1	21*	x
CCc1ccc(C(=O)c2cn(CC(N)=O)c3nc(C)ccc3c2=O)cc1	-1.28	x
O=C(c1cnc(N2CCOCC2)nc1)N1CCN(c2ccc(Cl)cc2)CC1	1.03	x
O=c1[nH]c2ccc(Nc3cc(N4CCOCC4)ncn3)cc2[nH]1	0.27	8.21*
O=C(Cn1c(=O)c2cccnc2n(-c2ccccc2)c1=O)Nc1cccc(Br)c1	1.17	x
N#CC1=C2SCN(Cc3ccccc3)CN2C(=O)CC1c1ccc(Br)cc1 (configuration not stated)	-2.34	-0.18
CCN1C(=O)C(O)(CC(=O)c2ccc(F)cc2)c2ccccc21 (configuration not stated)	-0.4	-0.32
COc1cccc(NC2c3ccccc3C(=O)N2c2ccc(Cl)cn2)c1 (configuration not stated)	0.89	-0.61
COC(=O)c1ccc2nc(SCc3ccc(F)cc3)[nH]c2c1	1	-1.63
CSc1cccc(NC(=O)CSc2nc(-c3ccc(Cl)cc3)nc3cc(=O)[nH]n23)c1	18.1*	x
Cc1ccc(C(=O)Nc2ccc(S(=O)(=O)Nc3onc(C)c3C)cc2)o1	x	-1.13
CCSc1nc(=O)c2c(n1C)NC(=O)CC2c1cccc(O)c1 (configuration not stated)	-0.7	-0.92
N#CC1=C2SCN(c3ccccc3F)CN2C(=O)CC1c1c(F)cccc1Cl (configuration not stated)	-1.99	-1.09
COc1ccc(-c2noc(-c3nnn(-c4ccc(C)c(C)c4)c3N)n2)cc1	4.68*	x
CN(Cc1ccccc1)c1nnc(NC(=O)Nc2ccc3c(c2)OCCO3)s1	3.63	-0.57
COc1ccc(N2CSC3=C(C#N)C(c4c(OC)ccc5ccccc45)CC(=O)N3C2)c(OC)c1 (configuration not stated)	1.61	3.75*
COc1cc(Cl)c(NS(=O)(=O)c2ccc(CN3C(=O)c4cccnc4C3=O)s2)c(OC)c1	-0.35	x
COCCCNC(=O)Cn1ncc2ccc(Cl)cc21	0.61	-0.9
